Records with an inconclusive call do not appear. Activity calls are given as the source filed them. Calls come from the whole dose curve; as a rule, active = well fitted curve in the direction sought with a large enough effect; inconclusive = small, poorly fitted or top-dose-only effect, or another doubt; inactive = no such curve, though single readings can be large; an effect the other way counts as inactive or inconclusive.
Legend:
[1] = biological target: Metallo-beta-lactamase type 2 (Klebsiella pneumoniae) (UniProt C7C422); test: qHTS to identify inhibitors of the New Delhi Metallo-beta-lactamase (NDM): assay validation screen against the NCATS LOPAC Collection (AID 1794843); settings: NDM-1 enzyme, nitrocefin hydrolysis, absorbance 485 nm; series mostly up to 38.4 µM;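 note: nitrocefin turnover by NDM-1 measured as 485 nm absorbance at plateau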
In short: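 NDM-1 at 2 nM final in 50 mM HEPES pH 7.0, 1 uM ZnSO4, 0.01% Tween20, preincubated with LOPAC compounds pinned in DMSO; 50 uM nitrocefin (stock) added. Hydrolysis read as absorbance at 485 nm in the plateau phase.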

[2] = biological target: Glutathione peroxidase 1 (Homo sapiens) (UniProt P07203); test: Primary qHTS Assay for Inhibitors of Recombinant Selenoprotein Glutathione Peroxidase 1 (GPX1) (AID 1845191); settings: recombinant GPX1, GR-coupled NADPH fluorescence, 15 min; series mostly up to 48.8 µM; note: nearly all actives have a fitted effect of over 65% in size
In short: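 10 nM GPX1 + cpd, 30 min RT; start w/ 1 mM GSH, 0.5 mM cumene hydroperoxide, 0.5 mM NADPH, 100 nM GR, 0.01% BSA; buffer 50 mM Tris-HCl pH 7.5, 2 mM EDTA, 150 mM NaCl; Fl 340/450, 0 & 15 min.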

[3] = biological target: Phospholipid hydroperoxide glutathione peroxidase GPX4 (Homo sapiens) (UniProt P36969); test: Primary qHTS Assay for Inhibitors of Recombinant Selenoprotein Glutathione Peroxidase 4 (GPX4) (AID 1845192); settings: recombinant GPX4, GR-coupled NADPH fluorescence, 15 min; series mostly up to 50 µM; note: nearly all actives have a fitted effect of over 65% in size
In short: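 NADPH consumption, followed by fluorescence at 340/450 nm between 0 and 15 min, reports GPX4 activity via coupled glutathione reductase (100 nM). Enzyme 200 nM was pre-exposed to compound 30 min; 0.5 mM cumene hydroperoxide and 1 mM GSH served as substrates.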

Measured: Potency

Sequence of Metallo-beta-lactamase type 2 (Klebsiella pneumoniae) (C7C422 whole entry, looked up): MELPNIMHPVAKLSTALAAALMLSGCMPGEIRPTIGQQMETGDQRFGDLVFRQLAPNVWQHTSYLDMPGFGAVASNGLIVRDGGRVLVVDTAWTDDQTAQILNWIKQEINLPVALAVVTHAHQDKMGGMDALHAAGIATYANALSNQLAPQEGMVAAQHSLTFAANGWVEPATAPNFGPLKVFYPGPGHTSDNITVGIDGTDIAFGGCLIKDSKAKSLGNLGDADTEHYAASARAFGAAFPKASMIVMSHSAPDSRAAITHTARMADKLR
Sequence of Phospholipid hydroperoxide glutathione peroxidase GPX4 (Homo sapiens) (P36969 whole entry, looked up): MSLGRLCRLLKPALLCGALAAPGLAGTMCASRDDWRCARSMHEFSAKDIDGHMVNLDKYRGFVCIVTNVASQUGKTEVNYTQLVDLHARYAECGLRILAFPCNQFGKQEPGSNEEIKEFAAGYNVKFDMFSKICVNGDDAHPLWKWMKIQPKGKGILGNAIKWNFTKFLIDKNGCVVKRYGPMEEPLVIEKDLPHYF
Sequence of Glutathione peroxidase 1 (Homo sapiens) (P07203 whole entry, looked up): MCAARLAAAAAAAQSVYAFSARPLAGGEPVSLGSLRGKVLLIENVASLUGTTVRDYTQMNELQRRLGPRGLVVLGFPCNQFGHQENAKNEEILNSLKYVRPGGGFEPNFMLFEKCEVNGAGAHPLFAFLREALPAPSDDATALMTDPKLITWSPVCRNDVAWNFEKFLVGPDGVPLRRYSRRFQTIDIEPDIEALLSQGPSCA

N[C@@H](Cc1c[nH]c2ccccc12)C(=O)O
inactive: all assays above

c1ccc(CN2CCC3(CCCc4ccccc43)CC2)cc1
inactive: all assays above

O=[N+]([O-])c1cccc2cn[nH]c12
inactive: all assays above

CN1Cc2sccc2C(c2ccc(O)c(O)c2)C1 (stereo not given)
inactive: all assays above

CCCCCCN(CCCCCC)C(=O)Cc1c(-c2ccc(F)cc2)[nH]c2ccccc12
inactive: all assays above

Nc1ccc(-c2nc3ccc(-c4nc5ccc(N)cc5[nH]4)cc3[nH]2)cc1
inactive: all assays above

CN1CCc2cc(Cl)c(O)cc2[C@@H](c2ccccc2)C1
inactive: all assays above

O=C(O)CCC/C=C\C[C@@H]1[C@@H](/C=C/[C@H](O)C2Cc3ccccc3C2)[C@@H](F)C[C@@H]1O
inactive: all assays above

Cn1c(=O)c2[nH]c(C3CCCC3)nc2n(C)c1=O
inactive: all assays above

Cc1cccc(C2CN(C)CCc3c2cc(O)c(O)c3Cl)c1 (stereo not given)
inactive: all assays above

C=CCN1CCc2c(cc(O)c(O)c2Cl)C(c2ccccc2)C1 (stereo not given)
inactive: all assays above

CSC(N)=NCCC[C@H](N)C(=O)O
inactive: all assays above

OC[C@H]1O[C@@H](n2cnc3cncnc32)[C@H](O)[C@@H]1O
inactive: all assays above

C=CC[C@H](N)C(=O)O
inactive: all assays above

CCCOC(=O)c1c(-c2ccccc2)nc(CC)c(C(=O)SCC)c1CCC
inactive: all assays above
